# Compound activity: PubChem BioAssay, National Center for Advancing Translational Sciences (NCATS)
# This is a sample that favours compounds with a hit; in the whole collection about 9.3% have one here.
# ELG1 repair inh = blocks ELG1-dependent DNA repair in HEK293T cells | Potency, µM (doses to about 46.1 µM), without a hit: at the top dose activity change, negative = inhibition, hits mostly inhibitors | AID 504467 | HEK293T ELG1-luciferase reporter, luminescence, 16 h; DNA damage induced by 5-fluorouridine | 2.3% of 330,000 active; note: % is set by controls: 0 for no effect and ±100 for the full control effect; nearly all actives have a fitted effect of over 55% in size
#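 DMSO vehicle served as the neutral condition. Each well held 2,000 cells given 5-fluorouridine plus compound; after 16 hr at 37 °C/5% CO2, ONE-Glo was added and luciferase measured 30 min later.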
# ELG1 genotoxic = induces genotoxicity in HEK293T cells with luciferase-tagged ELG1 | 1.3% of 330,000 active | Potency, µM (doses to about 46 µM), for the others: at the top dose activity change, positive = activation, usual class: activators | AID 504466 | HEK293T ELG1-luciferase reporter, luminescence, 16 h; note: % of control where 0% means no effect; nearly all actives have a fitted effect of over 60% in size
#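 Reporter readout depends on ELG1 protein level, which increases with genetic stress. After 16 hr compound exposure at 37 °C, luciferase activity was quantified using ONE-Glo.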
# Rab9 prom act = activates the Rab9 promoter; Huh7 Rab9 promoter-luciferase reporter, luminescence, 24 h; Potency, µM (top dose mostly 9.22 µM), inactives show at the top dose activation, negative = inhibition, usual class: activators; 2.8% of 320,000 active; note: % of control where 0% means no effect; nearly all actives have a fitted effect of over 60% in size
#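 Rab9 promoter-driven luciferase in stably transfected Huh7 cells; 1500 cells/well rested 2 h, exposed to compound in DMSO for 24 h at 37 °C, 5% CO2. Luminescence read 10 min after adding luciferase reagent at ambient temperature.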
# FLuc counter = counter-screen for miR-21 project: firefly luciferase inhibitors or activators | purified FLuc, Km substrates, luminescence inhibition | Potency, µM (top dose mostly 57.5 µM), for inactives: top-dose activity change, negative = inhibition, most hits filed as inhibitors | 6.9% of 360,000 active | AID 588342;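 note: plate controls were vehicle for no effect and reference inhibitor for full effect; nearly all actives have a fitted effect of over 55% in size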
# Target sequence (P08659 whole entry, looked up): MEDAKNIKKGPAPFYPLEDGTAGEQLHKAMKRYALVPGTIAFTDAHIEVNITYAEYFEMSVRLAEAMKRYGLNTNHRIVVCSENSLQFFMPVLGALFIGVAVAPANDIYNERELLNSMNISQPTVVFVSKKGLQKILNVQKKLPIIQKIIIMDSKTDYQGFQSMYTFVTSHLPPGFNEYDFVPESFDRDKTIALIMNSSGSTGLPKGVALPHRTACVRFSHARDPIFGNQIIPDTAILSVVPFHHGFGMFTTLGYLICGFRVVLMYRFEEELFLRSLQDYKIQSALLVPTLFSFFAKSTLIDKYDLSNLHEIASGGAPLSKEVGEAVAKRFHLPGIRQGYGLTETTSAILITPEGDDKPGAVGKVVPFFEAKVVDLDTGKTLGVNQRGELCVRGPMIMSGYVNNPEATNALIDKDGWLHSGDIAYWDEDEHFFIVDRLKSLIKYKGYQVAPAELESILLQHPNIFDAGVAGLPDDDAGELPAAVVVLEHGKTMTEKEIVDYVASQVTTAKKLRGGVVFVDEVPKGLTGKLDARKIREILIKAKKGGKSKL
#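 Purified P. pyralis luciferase (10nM final) with 10uM D-luciferin and 10uM ATP (Km levels) in 50mM Tris acetate pH 7.5, 10mM Mg acetate, 0.01% Tween-20, 0.05% BSA; qHTS 6-point titration, ~60 µM downward; luminescence read.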
# NPC1 prom act = activators of NPC1 promoter. Potency, µM (highest dose often 9.22 µM), inactives show at the top dose activation, most hits filed as activators. Huh7 NPC1 promoter luciferase reporter, 24 h. 2.4% of 320,000 active; note: % of control where 0% means no effect; nearly all actives have a fitted effect of over 60% in size
#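 Stable NPC1-promoter luciferase Huh7 line; cpd (DMSO) 24 h, 37 °C, 5% CO2; Amplite luciferase reagent 10 min RT; luminescence readout. qHTS format.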
# SMN2 splice up = SMN2 splice variant enhancement. HEK293 SMN2-luciferase splicing reporter, luminescence, 30-36 h. Potency, µM (doses to about 46.1 µM), without a hit: at the highest dose activity change, positive = activation, actives largely listed as activators. 2.8% of 210,000 active; note: % of control where 0% means no effect; nearly all actives have a fitted effect of over 55% in size
#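 HEK293 cells carry an SMN2 […]–luciferase reporter in which exon 7 inclusion puts luciferase in frame. Cells were plated 10-12 h before compound addition, then incubated 30-36 h at 37C. ONE-Glo luminescence was read; sodium butyrate at 4.5 mM final served as control.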
# Numbers without * were called inactive; ? = inconclusive; . = no result given; [ ] = dose if it differs, or a comment. Calls come from the whole dose curve; as a rule, active = well fitted curve in the direction sought with a large enough effect; inconclusive = small, poorly fitted or top-dose-only effect, or another doubt; inactive = no such curve, though single readings can be large; an effect the other way counts as inactive or inconclusive. Potency is the fitted concentration of half-maximal effect.
SMILES,ELG1 repair inh,ELG1 genotoxic,Rab9 prom act,FLuc counter,NPC1 prom act,SMN2 splice up
O=[N+]([O-])c1ccc(N/N=C/c2cn(-c3ccccc3)nc2-c2ccccc2)cc1,?,?,29%,2.7µM*,20%,-26%
CC1CC(=O)c2cnc(Nc3cccc(C(F)(F)F)c3)nc2C1 (centres undefined),6%,7%,?,?,19%,0%
C/C(=N\OC(=O)c1ccccc1)c1cc(-c2ccc(Cl)cc2)no1,?,?,3.2µM*,-1%,2.8µM*,?
Cc1cc(S(=O)(=O)N2CCOCC2)ccc1OCC(=O)Nc1cccc(F)c1,12%,-8%,0%,5%,2%,.
O=C(O)c1ccc(CSc2nc3ccccc3o2)cc1,5%,5%,0%,19µM*,-1%,-10%
O=C(Cn1c(=O)[nH]c2ccccc2c1=O)N1CCN(Cc2ccc3c(c2)OCO3)CC1,23µM*,-12%,-16%,1%,-1%,.
CN(C)S(=O)(=O)Oc1cccc(C(=O)Nc2ccc([N+](=O)[O-])cc2)c1,?,-14%,?,13µM*,15%,-25%
Cc1ccc(NC(=O)CN2C(=O)S/C(=C/c3ccc(-c4cc(C(=O)O)ccc4C)o3)C2=O)cc1C,-15%,1%,-1%,?,-1%,-11%
Nc1ncnc2c1ncn2[C@@H]1O[C@H](COP(=O)(O)OP(=O)(O)CP(=O)(O)O)[C@@H](O)[C@H]1O,.,.,.,.,.,13%
Cc1c(C)n(Cc2ccccc2)c2ncnc(N)c12,16µM*,-9%,-9%,-1%,-1%,-21%
O=c1oc2ccccc2nc1/C=C(\O)c1ccccc1,-10%,0%,14%,?,1%,.
CC(=O)CSc1nc2ccc(Nc3nc(N4CCOCC4)nc(N4CCOCC4)n3)cc2s1,?,-8%,-7%,0%,0%,25µM*
Cc1cnc(C(=O)OCC(=O)Nc2cc(S(=O)(=O)N3CCCCC3)ccc2Cl)cn1,6%,3%,-7%,3%,-1%,12%
Cc1cc(C(=O)N/N=C/c2c[nH]c3ccccc23)cs1,?,17%,11%,15µM*,16%,?
O=C(Nc1ccncc1)c1ccc(Cl)c(S(=O)(=O)N2CCc3ccccc32)c1,?,-7%,-34%,-8%,-24%,.
C/C(=N\OC(=O)c1ccc(F)cc1)c1nccs1,11%,-1%,3%,0.67µM*,-4%,-6%
Cc1cc(NC(=O)CSc2cn(CCNC(=O)c3ccc(F)cc3)c3ccccc23)no1,-23%,0%,0%,17µM*,1%,-4%
[O-][n+]1c2ccccc2cc2ccccc21,-6%,0%,-2%,-11%,-1%,.
Oc1ccc(-c2cnc(-c3ccc(O)cc3)nc2)cc1,?,2.9µM*,?,1.1µM*,1.1µM*,.
COc1ccc(/C=N\NC(=O)c2cc3c(ccc4ccccc43)o2)cc1O,?,-9%,-1%,12µM*,-2%,.
Cc1ccc2oc(=O)n(CCCOc3ccccc3)c2c1,?,?,?,24µM*,?,-2%
CCOCC(=O)Nc1nc2ccc(OCC)cc2s1,?,8.2µM*,1.3µM*,8.5µM*,2.5µM*,11µM*
CCc1nnc(NC(=O)CSc2nnc(COc3cccc(C)c3)o2)s1,-1%,0%,5%,0%,-10%,-25%
CCCCOC(=O)/C(C#N)=C/c1ccc(-c2ccc(Br)cc2)o1,.,.,.,-19%,.,3%
Cc1cccc(NC(=O)c2c(C)nc3ccccn23)c1,?,4%,?,?,22%,?
SMILES,ELG1 repair inh,ELG1 genotoxic,Rab9 prom act,FLuc counter,NPC1 prom act,SMN2 splice up
COC(=O)Cc1ccc(NC(=O)c2ccc(C(C)(C)C)cc2)cc1,9.2µM*,-23%,-19%,1.3µM*,-29%,-87%
CCc1ccc(NC(=O)COC(=O)/C=C/c2ccco2)cc1,?,9%,.,.,.,.
S=C(NCCc1ccccc1)Nc1cnc2ccccc2c1,?,?,?,27µM*,25%,?
O=C(O)/C=C/c1cn(-c2ccccc2)nc1-c1cccc([N+](=O)[O-])c1,17%,3%,-10%,?,-2%,.
O=C(CSc1ncc(-c2ccccc2)n1-c1ccccc1)NCc1ccco1,-15%,-20%,-9%,-1%,0%,2%
Cc1ccc(OCC(=O)NCCCNC(=O)c2ccco2)cc1,-3%,3%,-1%,1%,0%,.
Cc1ccc(OCCNC(=O)c2ccc3ccccc3n2)cc1,?,21%,3%,?,-6%,.
CCOc1ccc(-n2cc(C(=O)N3CCC(C)CC3)c3cc(OC)c(OC)cc3c2=O)cc1,-22%,-5%,-1%,-2%,1%,-9%
COc1cc(OC)cc(C(=O)Nc2cccc(NC(=O)c3ccccc3)c2)c1,16µM*,-7%,0%,17µM*,-4%,.
Cc1ccc(F)cc1NC(=O)N1CCN(c2ccnc3cc(Cl)ccc23)CC1,?,-12%,-9%,3%,-1%,.
CCC(=O)Oc1cccc(C(=O)Nc2cccc(NC(=O)c3ccco3)c2)c1,-28%,-9%,-3%,?,3%,.
CSc1nnc(-c2ccccc2Cl)o1,?,?,22%,?,10%,14%
COc1ccc(CCNC(=O)c2ccc3c(c2)OCO3)cc1,?,15%,?,?,23%,.
Cc1ccccc1CSc1nc2cccnc2n1Cc1ccc(C(=O)NCCc2cccs2)cc1,.,.,.,5.4µM*,.,.
Cc1ccc(C)c(N2CCN(CCCNC(=O)c3ccc4nc(CCc5ccccc5)oc4c3)CC2)c1,.,.,.,-3%,.,.
CC1(C(=O)OCC(=O)Nc2ccc3ccccc3c2)CC1(Cl)Cl (centres undefined),-8%,1%,26%,19µM*,17%,0%
CC(=O)N(Cc1cccs1)Cc1cc2ccc(C)c(C)c2nc1Cl,12µM*,-8%,11%,-11%,4%,-15%
CN(C)c1ccc(/C=N/Nc2nncc3ccccc23)cc1,?,0.73µM*,0.32µM*,0.43µM*,0.32µM*,.
COc1ccc(CNC(=O)CN(c2ccc(C)cc2)S(=O)(=O)c2c(C)noc2C)cc1,1%,5%,3%,2%,0%,3%
